Experimental data published in PubChem BioAssay (NCATS).
“And” between values parts separate entries of the source, which are not always exact repeats. Identical values can stand only once. Unmarked numbers belong to inactive results. Records with an inconclusive call do not appear. A call without a number means that no potency is given here. The source made the active and inactive calls. Unless noted, calls come from the whole dose curve; as a rule, active = well fitted curve in the direction sought with a large enough effect; inconclusive = small, poorly fitted or top-dose-only effect, or another doubt; inactive = no such curve, though single readings can be large; an effect the other way counts as inactive or inconclusive.

What was measured:
[1] = biological target: Glucocorticoid receptor (Homo sapiens) (UniProt P04150); assay: GR-GFP Redistribution (AID 450;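 active = compounds whose dose series gives a full or clear partial fitted curve of increased nuclear translocation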; note: potency is the fitted concentration of half-maximal effect); details: U2OS GR-GFP nuclear translocation, laser cytometry, 2 h
[2] = biological target: Glucocorticoid receptor (Homo sapiens) (UniProt P04150); assay: GR-EFC Redistribution (AID 451; calls by dose curve; note: potency is the fitted concentration of half-maximal effect); details: CHO-K1 GR-EFC translocation, beta-gal luminescence, 2 h
How it was run: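 CHO-K1 cells stably expressing nuclear-localized β-gal enzyme acceptor and GR fused C-terminally to the enzyme donor fragment; ligand-driven nuclear translocation restores β-gal by complementation. Compounds titrated up to 46 uM final, 2 h at 37 °C; luminescence read.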

[3] = biological target: Mitogen-activated protein kinase 10 (Mus musculus) (UniProt Q61831); assay: JNK3 AlphaScreen Assay (AID 530; active = well fitted curve in either direction with a large enough effect, not every such curve was filed as active;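 note: kinase came from lysate of stimulated human HepG2 cells; signal reports phosphorylation of biotinylated GST-cJun 1-79 at Ser73 with 10 µM ATP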); details: JNK3 lysate, c-Jun phosphorylation; series mostly up to 57.1 µM
How it was run: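 Biotinylated GST-cJun(1-79) served as substrate for JNK3 in HepG2 lysates stimulated with IL-1beta and TNF-alpha. ATP was 10 uM final, pH 7.6. Ser73 phosphorylation was quantified by AlphaScreen (680 nm excitation).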

[4] = Cell Viability - NIH 3T3 (AID 541); details: NIH 3T3 cell viability, qHTS; at 92.2 µM (top of the series);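 note: cells exposed to compound for 40 hours; nearly all actives have a fitted effect of over 25% in size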
How it was run: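 qHTS format; 40 hr compound exposure, 37 °C; CellTiter-Glo luminescence (cellular ATP) read-out after 20 min at RT. Decrease in ATP = cytotoxicity; AC50 from standard Hill fit.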

[5] = Cell Viability - HUV-EC-C (AID 542); details: HUV-EC-C endothelial cell viability, qHTS; series mostly up to 92.2 µM;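 note: cells exposed to compound for 40 hours; nearly all actives have a fitted effect of over 35% in size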; note: potency is the fitted concentration of half-maximal effect
How it was run: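 Luminescent ATP read-out (CellTiter-Glo, 20 min room temperature) after 40 hr compound treatment of HUV-EC-C cells at 37 °C. Concentration-response data fitted with the standard Hill equation to give AC50; tamoxifen and doxorubicin served as positive controls.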

[6] = Cell Viability - Mesenchymal (AID 546); details: mesenchymal cells viability, qHTS; series mostly up to 91.7 µM;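 note: cells exposed to compound for 40 hours before reading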
How it was run: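 In this qHTS cytotoxicity format, glomerulus-derived human mesenchymal kidney cells received compound for 40 hr, then luciferase-based ATP quantitation. Concentration-response data were fitted with the Hill equation.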

[7] = Cell Viability - N2a (AID 540); details: N2a mouse neuroblastoma cell viability; series mostly up to 92.2 µM; note: nearly all actives have a fitted effect of over 45% in size
How it was run: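 N2a mouse neuroblastoma, 1500 cells/well, 5 hr settle; compound 40 hr, 37 °C; CellTiter-Glo 20 min RT; luminescence; Hill-fit AC50.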

[8] = Cell Viability - H-4-II-E (AID 543); details: H-4-II-E rat hepatoma viability; series mostly up to 92.2 µM;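 note: cells exposed to compound for 40 hours; nearly all actives have a fitted effect of over 35% in size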; note: potency is the fitted concentration of half-maximal effect
How it was run: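 qHTS, rat hepatoma H-4-II-E, 1500 cells/well; 40 hr compound exposure, 37 °C; CellTiter-Glo ATP luminescence after 20 min RT; AC50 by standard Hill fit.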

[9] = Cell Viability - SH-SY5Y (AID 544); details: SH-SY5Y neuroblastoma cell viability; series mostly up to 92.2 µM;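 note: cells exposed to compound for 40 hours; nearly all actives have a fitted effect of over 55% in size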; note: potency is the fitted concentration of half-maximal effect
How it was run: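 SH-SY5Y, 1500 cells/well, 5 hr pre-incubation 37 °C; cpd 40 hr 37 °C; CellTiter-Glo 20 min RT; luminescence (ATP) read. qHTS concentration-response, Hill fit → AC50. Tamoxifen, doxorubicin as positive controls.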

[10] = Cell Viability - Renal Proximal Tubule (AID 545); details: renal proximal tubule cells viability; series mostly up to 91.7 µM;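 note: cells exposed to compound for 40 hours; nearly all actives have a fitted effect of over 40% in size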
How it was run: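 Luminescent ATP signal (CellTiter-Glo) served as the viability read-out after 40 hr compound exposure of freshly isolated rat proximal tubule cells at 37 °C. Concentration-dependent ATP loss was fitted with the Hill equation to give AC50.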

Glucocorticoid receptor (Homo sapiens), sequence (P04150 whole entry, looked up, the tested form may be a part): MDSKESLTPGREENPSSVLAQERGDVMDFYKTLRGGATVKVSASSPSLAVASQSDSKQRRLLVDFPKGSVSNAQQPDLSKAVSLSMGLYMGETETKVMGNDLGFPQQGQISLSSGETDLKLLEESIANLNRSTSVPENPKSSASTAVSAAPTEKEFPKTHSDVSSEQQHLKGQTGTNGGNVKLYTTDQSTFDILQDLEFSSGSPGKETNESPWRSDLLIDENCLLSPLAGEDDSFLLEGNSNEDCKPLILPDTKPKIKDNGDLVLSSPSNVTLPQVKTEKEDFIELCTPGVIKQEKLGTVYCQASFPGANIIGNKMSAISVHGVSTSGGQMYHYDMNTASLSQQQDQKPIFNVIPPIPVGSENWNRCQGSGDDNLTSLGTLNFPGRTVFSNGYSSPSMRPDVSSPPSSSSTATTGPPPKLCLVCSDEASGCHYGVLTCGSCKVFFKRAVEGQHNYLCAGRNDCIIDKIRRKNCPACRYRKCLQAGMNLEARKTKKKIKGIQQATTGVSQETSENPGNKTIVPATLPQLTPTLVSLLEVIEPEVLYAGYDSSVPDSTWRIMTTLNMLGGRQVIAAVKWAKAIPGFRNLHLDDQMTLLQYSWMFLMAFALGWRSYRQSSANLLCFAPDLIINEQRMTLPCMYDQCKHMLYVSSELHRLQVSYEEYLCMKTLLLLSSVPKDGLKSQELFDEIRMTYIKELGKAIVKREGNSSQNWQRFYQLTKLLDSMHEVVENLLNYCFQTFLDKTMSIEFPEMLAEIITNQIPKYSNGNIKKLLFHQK

SMILES | Potency [1] | Potency [2] | outcome [3] | activity change, negative = cytotoxicity [4] | Potency [5] | outcome [6] | outcome [7] | Potency [8] | Potency [9] | outcome [10]
O=c1[nH]oc2c1CCNC2 | > 46 µM and > 20.6 µM | > 46 µM and > 20.6 µM | inactive |  |  |  |  |  |  | 
Cc1ncsc1CCCl | > 46 µM | > 46 µM | inactive |  |  |  |  |  |  | 
CNC(C)(C)Cc1ccccc1 | > 20.6 µM | > 20.6 µM | inactive |  |  |  |  |  |  | 
C[C@]12CCC(=O)C=C1CC[C@@H]1[C@@H]2CC[C@@]2(C)[C@H]1CC[C@]2(C)O |  |  | inactive | -123% (active) | inactive | inactive |  |  |  | 
CC(NC(C)(C)C)C(=O)c1cccc(Cl)c1 (stereo not drawn) | > 20.6 µM |  |  |  |  |  |  |  |  | 
COP(=S)(OC)Oc1ccc(SC)c(C)c1 |  |  |  | -11.1% | inactive | inactive | inactive | inactive | inactive | inactive
NCCc1ccc(O)cc1 | > 46 µM | > 46 µM | inactive | -149% (active) | inactive | inactive | inactive | inactive | inactive | inactive
COc1ccc2c(c1)C13CCCC[C@@H]1C(C2)N(C)CC3 (stereo partly drawn) | > 20.6 µM | > 20.6 µM | inactive |  |  |  |  |  |  | 
C=CCN1C[C@H](C)N([C@H](c2ccc(C(=O)N(CC)CC)cc2)c2cccc(OC)c2)C[C@H]1C | > 46 µM | > 46 µM | inactive |  |  |  |  |  |  | 
CCCCC/C=C\C/C=C\C/C=C\C/C=C\CCCC(=O)NCC(=O)O | > 46 µM |  | inactive |  |  |  |  |  |  | 
COc1c2c(cc3c1OCO3)CCN(C)C2 | > 20.6 µM | > 20.6 µM | inactive |  |  |  |  |  |  | 
CCOC(=O)CC(SP(=S)(OC)OC)C(=O)OCC (stereo not drawn) |  |  | inactive | -25.9% | inactive | inactive | inactive | inactive | 12.6 µM (active) | inactive
Nc1ccccc1C(=O)O |  |  | inactive | -17.8% | inactive | inactive | inactive | inactive | inactive | inactive
COC(=O)C(c1ccccc1)C1CCCCN1 (stereo not drawn) |  |  | inactive | -13.4% | inactive | inactive | inactive | inactive | inactive | inactive
Clc1ccc(C(c2ccc(Cl)cc2)C(Cl)(Cl)Cl)cc1 |  |  |  | -24.2% | 50.1 µM (active) |  |  |  | inactive | inactive
CCCC(C)(COC(N)=O)COC(N)=O |  |  |  | -19.1% | inactive | inactive | inactive | inactive | inactive | inactive

SMILES | Potency [1] | Potency [2] | outcome [3] | activity change, negative = cytotoxicity [4] | Potency [5] | outcome [6] | outcome [7] | Potency [8] | Potency [9] | outcome [10]
CN1C[C@H](C(=O)N[C@]2(C)O[C@@]3(O)[C@@H]4CCCN4C(=O)[C@H](Cc4ccccc4)N3C2=O)C=C2c3cccc4[nH]cc(c34)C[C@H]21 |  |  | inactive |  | inactive |  | inactive |  |  | inactive
O=P1(N(CCCl)CCCl)NCCCO1 (stereo not drawn) | > 46 µM | > 46 µM | inactive | 2.35% | inactive | inactive | inactive | inactive | inactive | inactive
C#C[C@]1(O)CC[C@H]2[C@@H]3CCC4=CC(=O)CC[C@]4(C)[C@H]3CC[C@@]21C | 0.338 µM (active) |  |  |  |  |  |  |  |  | 
C[C@]1(O)CC[C@H]2[C@@H]3CCC4=CC(=O)CC[C@]4(C)[C@@]3(F)[C@@H](O)C[C@@]21C |  |  | inactive |  | inactive | inactive | inactive | inactive | inactive | inactive
CC(C)NC(C)C |  |  | inactive | -15.2% | inactive | inactive | inactive | inactive | inactive | inactive
O=C(O)CCCc1ccc(N(CCCl)CCCl)cc1 |  |  | inactive |  | inactive | inactive | inactive |  | 3.16 µM (active) | inactive
CCC(C)(C)c1ccc(O)cc1 |  |  | inactive | -23.4% | inactive | inactive | inactive | inactive | inactive | inactive
CC(C)c1cccc(C(C)C)c1O |  |  | inactive | 4.32% | inactive | inactive | inactive | inactive | inactive | inactive
Clc1cccc(SC2CCNCC2)n1 |  |  | inactive |  |  |  |  |  |  | 
C[N+]1(C)[C@@H]2CC(OC(=O)[C@H](CO)c3ccccc3)C[C@H]1[C@@H]1O[C@@H]12 (stereo partly drawn) | > 20.6 µM |  |  |  |  |  |  |  |  | 
CCC1(CC)C(=O)C=CNC1=O | > 20.6 µM | > 20.6 µM | inactive |  |  |  |  |  |  | 
Oc1ccc(Cl)cc1 |  |  | inactive | 5.07% | inactive | inactive | inactive | inactive | inactive | inactive
C[C@]12CCC(=O)C=C1CC[C@@H]1[C@@H]2CC[C@]2(C)C(=O)CC[C@@H]12 |  |  | inactive | -137% (active) and -117% (active) | inactive | inactive | inactive | 25.1 µM (active) | inactive | inactive
O=C(CCCN1CCC2(CC1)C(=O)NCN2c1ccccc1)c1ccc(F)cc1 | > 46 µM and > 20.6 µM | > 46 µM and > 20.6 µM | inactive |  |  |  |  |  |  | 
Nc1ccccc1 |  |  | inactive | -16.9% | inactive | inactive | inactive | inactive | inactive | inactive
COc1cc(OC)c(OC)cc1C=O |  |  |  | 6.21% | inactive | inactive | inactive | inactive | inactive | inactive
